Experimental data taken from PubChem BioAssay (NCATS).
Values joined by “and” are separate entries in the source; they are usually repeats but may differ in a detail not shown here. Identical values can stand only once. Results filed as inconclusive are left out. Active and inactive are the calls of the source. The call rests on the fitted dose curve; in most records, active means well fitted inhibition curve with a large enough effect; inconclusive means small, poorly fitted or top-dose-only effect; inactive means flat fitted curve, though single readings scatter.

Key:
CRL-7250 [1] = assay: Cytotoxic Profiling of Annotated Libraries Using Quantitative High-Throughput Screening (AID 1296008); conditions: Five cell lines viability, CellTiter-Glo ATP luminescence, 48-72 h; max response: hits give low values; on max response: on the % scale 0 is the no-effect control and ±100 the full control effect
Outline: (§1)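 Compounds were pin-transferred onto cells and incubated 48 or 72 hr at 37 degree Celsius, 95% humidity. CellTiter-Glo was added, plates sat 10 min at room temperature, then ATP-coupled luminescence was imaged as the viability read-out.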

HaCat [2] = assay: as above; conditions: Five cell lines viability, CellTiter-Glo ATP luminescence, 48-72 h; max response: hits give low values
Outline: as §1

KB-3-1 = assay: as above; conditions: Five cell lines viability, CellTiter-Glo ATP luminescence, 48-72 h; max response: hits give low values
Outline: as §1

NIH3T3 [3] = assay: as above; conditions: Five cell lines viability, CellTiter-Glo ATP luminescence, 48-72 h; max response: hits give low values
Outline: as §1

HACAT [4] = assay: qHTS assay to identify novel small-molecules to repurpose for Merkel cell carcinoma treatment (AID 1296009); conditions: MCC and control cell lines, CellTiter-Glo viability, 72 h; at 44.8 µM (top of the series) unless noted
Outline: (§2)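 qHTS format: cells treated with library compounds in DMSO across 8 (NPC) or 11 (MIPE) concentrations. Readout after 72 hr at 37 degree celsius was CellTiter-Glo luminescence.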

HEK293T = assay: as above; conditions: MCC and control cell lines, CellTiter-Glo viability, 72 h; at 44.8 µM (top of the series) unless noted
Outline: as §2

MCC-13 = assay: as above; conditions: MCC and control cell lines, CellTiter-Glo viability, 72 h; series mostly up to 46 µM
Outline: as §2

MCC-26 = assay: as above; conditions: MCC and control cell lines, CellTiter-Glo viability, 72 h; series mostly up to 46 µM
Outline: as §2

MKL-1 = assay: as above; conditions: MCC and control cell lines, CellTiter-Glo viability, 72 h; series mostly up to 46 µM
Outline: as §2

MKL-2 = assay: as above; conditions: MCC and control cell lines, CellTiter-Glo viability, 72 h; series mostly up to 46 µM
Outline: as §2

UISO = assay: as above; conditions: MCC and control cell lines, CellTiter-Glo viability, 72 h; series mostly up to 46 µM
Outline: as §2

WaGa = assay: as above; conditions: MCC and control cell lines, CellTiter-Glo viability, 72 h; series mostly up to 46 µM
Outline: as §2

SC27B = assay: qHTS profiling for inhibitors of Plasmodium falciparum proliferation (AID 504749);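 further: 0% = DMSO vehicle and full inhibition = artemisinin control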; conditions: P. falciparum in erythrocytes, SYBR Green DNA, 72 h; series mostly up to 28.7 µM
Outline: (§3)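 Parasite proliferation within erythrocytes, 72 h exposure. Endpoint: SYBR Green I fluorescence after overnight lysis at room temperature. Controls: 0.29 uM artemisinin, DMSO.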

TAB109 = assay: as above; conditions: P. falciparum in erythrocytes, SYBR Green DNA, 72 h; series mostly up to 28.7 µM
Outline: as §3

TAB113 = assay: as above; conditions: P. falciparum in erythrocytes, SYBR Green DNA, 72 h; series mostly up to 28.7 µM
Outline: as §3

TAB165 = assay: as above; conditions: P. falciparum in erythrocytes, SYBR Green DNA, 72 h; series mostly up to 28.7 µM
Outline: as §3

W2 = assay: as above; conditions: P. falciparum in erythrocytes, SYBR Green DNA, 72 h; series mostly up to 28.7 µM
Outline: as §3

HEK293 = assay: Cytotoxic Profiling of Annotated Libraries Using Quantitative High-Throughput Screening (AID 1296008); conditions: Five cell lines viability, CellTiter-Glo ATP luminescence, 48-72 h; max response: hits give low values; on max response: on the % scale 0 is the no-effect control and ±100 the full control effect
Outline: as §1

CRL-7250 [5] = assay: qHTS assay to identify novel small-molecules to repurpose for Merkel cell carcinoma treatment (AID 1296009); conditions: MCC and control cell lines, CellTiter-Glo viability, 72 h; at 44.8 µM (top of the series) unless noted
Outline: as §2

NIH3T3 [6] = assay: as above; conditions: MCC and control cell lines, CellTiter-Glo viability, 72 h; at 44.8 µM (top of the series) unless noted
Outline: as §2
Further: nearly all actives have a fitted effect of over 60% in size.

Nc1ccccc1
inactive: max response (CRL-7250 [1]) -1.03% | outcome (HaCat [2]) | max response (KB-3-1) -12% | max response (NIH3T3 [3]) -0.773% | outcome (HACAT [4]) | outcome (HEK293T) | outcome (MCC-13) | Potency (MCC-26) | Potency (MKL-1) | Potency (MKL-2) | Potency (UISO) | Potency (WaGa)

Oc1ccc(Cl)cc1
inactive: Potency (SC27B) | Potency (TAB109) | Potency (TAB113) | Potency (TAB165) | Potency (W2) | max response (CRL-7250 [1]) -6.01% | outcome (HaCat [2]) | max response (KB-3-1) -9.29% | max response (NIH3T3 [3]) 0.545% | outcome (HACAT [4]) | outcome (HEK293T) | outcome (MCC-13) | Potency (MCC-26) | Potency (MKL-1) | Potency (MKL-2) | Potency (UISO) | Potency (WaGa)

O=C(O)c1ccc(=O)[nH]c1
inactive: outcome (CRL-7250 [1]) | max response (HEK293) -0.0722% | outcome (HaCat [2]) | outcome (NIH3T3 [3]) | outcome (CRL-7250 [5]) | outcome (HACAT [4]) | outcome (MCC-13) | Potency (MCC-26) | Potency (MKL-1) | Potency (MKL-2) | outcome (NIH3T3 [6]) | Potency (UISO) | Potency (WaGa)

CC(C(=O)c1ccccc1)N(C)C (stereo unspecified)
inactive: max response (CRL-7250 [1]) 3.38% | max response (HEK293) -1.39% | outcome (HaCat [2]) | max response (NIH3T3 [3]) -10.7% | outcome (HACAT [4]) | outcome (MCC-13) | Potency (MKL-1) | Potency (MKL-2) | Potency (UISO) | Potency (WaGa)

O=C(O)/C=C\C(=O)O
inactive: max response (CRL-7250 [1]) -1.31% | max response (HaCat [2]) 1.05% | max response (KB-3-1) -5.31% | max response (NIH3T3 [3]) -5.56%

CC(Cc1ccccc1)N(C)Cc1ccco1 (stereo unspecified)
inactive: max response (CRL-7250 [1]) -3.65% | max response (HEK293) -5.17% | outcome (HaCat [2]) | max response (NIH3T3 [3]) -7.67% | outcome (HACAT [4]) | outcome (MCC-13) | Potency (MKL-1) | Potency (MKL-2) | Potency (UISO) | Potency (WaGa)

ClCCN1CCCC1
inactive: max response (CRL-7250 [1]) -0.393% | outcome (HEK293) | outcome (HaCat [2]) | outcome (NIH3T3 [3]) | outcome (HACAT [4]) | outcome (HEK293T) | outcome (MCC-13) | Potency (MKL-1) | Potency (MKL-2) | outcome (NIH3T3 [6]) | Potency (UISO) | Potency (WaGa)

CC[N+]1(CC)CCC(OC(=O)C(O)(c2ccccc2)c2ccccc2)C1 (stereo unspecified)
inactive: max response (CRL-7250 [1]) -3.85% | max response (HEK293) 3.52% | outcome (HaCat [2]) | max response (NIH3T3 [3]) 4.46% | outcome (HACAT [4]) | outcome (MCC-13) | Potency (MCC-26) | Potency (MKL-1) | Potency (MKL-2) | Potency (UISO) | Potency (WaGa)

CC(C)(N)Cc1ccccc1Cl
inactive: outcome (CRL-7250 [1]) | outcome (HEK293) | outcome (HaCat [2]) | max response (NIH3T3 [3]) -1.53% | outcome (CRL-7250 [5]) | outcome (HACAT [4]) | outcome (HEK293T) | outcome (MCC-13) | Potency (MCC-26) | Potency (MKL-1) | Potency (MKL-2) | Potency (UISO) | Potency (WaGa)

COc1ccc2c3c1O[C@H]1[C@H](O)CC[C@H]4[C@@H](C2)N(C)CC[C@@]341
inactive: outcome (CRL-7250 [1]) | outcome (HaCat [2]) | max response (KB-3-1) -6.57% | outcome (NIH3T3 [3]) | outcome (CRL-7250 [5]) inactive [at 92 µM] | outcome (HACAT [4]) inactive [at 92 µM] | outcome (MCC-13) | Potency (MKL-2) | outcome (NIH3T3 [6]) inactive [at 92 µM] | Potency (UISO) | Potency (WaGa)

NNc1ccccc1
inactive: Potency (SC27B) | Potency (TAB109) | Potency (TAB113) | Potency (TAB165) | outcome (CRL-7250 [1]) | max response (HaCat [2]) 1.05% | max response (KB-3-1) -8.39% | max response (NIH3T3 [3]) 4.99% | outcome (CRL-7250 [5]) | outcome (MCC-13) | Potency (MKL-1) | Potency (MKL-2) | Potency (WaGa)

COc1cc(OC)c(OC)cc1C=O
inactive: max response (CRL-7250 [1]) -7.23% and -7.54% | max response (HaCat [2]) -4.25% | outcome (HaCat [2]) | max response (KB-3-1) -7.6% and -8.54% | max response (NIH3T3 [3]) 2.47% and 4.91% | outcome (HACAT [4]) | outcome (HEK293T) inactive [at 92 µM] | outcome (MCC-13) | Potency (MKL-1) | Potency (MKL-2) | Potency (UISO) | Potency (WaGa)

CCCCCCC(=O)CCCCCC/C=C/C[C@@H](O)[C@H](O)[C@@](N)(CO)C(=O)O
inactive: Potency (SC27B) | Potency (TAB109) | Potency (TAB113) | Potency (TAB165) | max response (CRL-7250 [1]) -1.04% | max response (HEK293) -0.716% | max response (KB-3-1) 4.21% and -11.8% | max response (NIH3T3 [3]) 0.482% | outcome (MCC-13) | Potency (MCC-26) | Potency (MKL-1) | Potency (MKL-2) | Potency (UISO) | Potency (WaGa)

CCCCC/C=C\C/C=C\C/C=C\C/C=C\CCCC(=O)NCC(=O)O
inactive: activity, negative = inhibition (SC27B) 0.575% [at 2.67 µM] | activity, negative = inhibition (TAB109) -11.7% [at 2.67 µM] | activity, negative = inhibition (TAB113) 3.88% [at 2.67 µM] | activity, negative = inhibition (W2) 6.9% [at 2.67 µM] | max response (CRL-7250 [1]) -2.63% | max response (HEK293) -7.97% | max response (KB-3-1) -17.5% | outcome (NIH3T3 [3]) | outcome (MCC-13) | Potency (MCC-26) | Potency (MKL-1) | outcome (NIH3T3 [6]) | Potency (UISO) | Potency (WaGa)
